{"source": "PubChem BioAssay (NCATS)", "note": "Values without a mark were called inactive. Inconclusive results are not listed. Active and inactive are the calls of the source. Calls come from the whole dose curve; as a rule, active = well fitted inhibition curve with a large enough effect; inconclusive = small, poorly fitted or top-dose-only effect; inactive = flat fitted curve, though single readings scatter.", "data": [{"molecular_target": "Phospholipid hydroperoxide glutathione peroxidase GPX4 (Homo sapiens) (UniProt P36969)", "sequence (P36969 whole entry, looked up)": "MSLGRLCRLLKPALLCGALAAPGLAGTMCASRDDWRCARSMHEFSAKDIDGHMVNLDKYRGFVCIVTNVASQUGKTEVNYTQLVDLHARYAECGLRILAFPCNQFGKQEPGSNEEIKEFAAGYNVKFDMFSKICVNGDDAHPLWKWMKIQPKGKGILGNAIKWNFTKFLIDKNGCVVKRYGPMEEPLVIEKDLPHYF", "assay": "Primary qHTS Assay for Inhibitors of Recombinant Selenoprotein Glutathione Peroxidase 4 (GPX4) (AID 1845192); note: nearly all actives have a fitted effect of over 65% in size; for activity change, negative = inhibition: % is set by controls: 0 for no effect and ±100 for the full control effect", "conditions": "recombinant GPX4, GR-coupled NADPH fluorescence, 15 min; series mostly up to 27.8 µM; activity change, negative = inhibition: at the top concentration", "how_it_was_run": "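NADPH consumption followed by fluorescence at 340/450 nm, t=0 and after 15 min at room temperature. Reaction started with cumene hydroperoxide (0.5 mM final) after 30 min compound–GPX4 preincubation; final 200 nM GPX4, 100 nM GR, 1 mM GSH, 0.5 mM NADPH.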", "values": [{"smiles": "CCc1cccc2c3c([nH]c12)[C@@](CC)(CC(=O)O)OCC3", "activity change, negative = inhibition": "5.07% [at 50 µM]"}, {"smiles": "CC[C@H](C)[C@H](NC(=O)[C@H](Cc1ccc(O)cc1)NC(=O)[C@@H](N)C(C)C)C(=O)N[C@@H](Cc1cnc[nH]1)C(=O)N1CCC[C@H]1C(=O)N[C@@H](Cc1ccccc1)C(=O)O", "activity change, negative = inhibition": "4.63% [at 4.52 µM]"}, {"smiles": "C/C=C/C=C/[C@@H]1O[C@](O)([C@H](CC)C(=O)NC/C=C/C=C(\\C)[C@@H](OC)[C@@H](C)[C@@H]2O[C@H](/C=C/C=C/C=C(\\C)C(=O)c3c(O)ccn(C)c3=O)[C@H](O)[C@@H]2O)[C@H](O)[C@H](O)C1(C)C", "activity change, negative = inhibition": "3.88% [at 15.3 µM]"}, {"smiles": "CC(C)=CCC/C(C)=C/CO[C@@H]1O[C@H](CO[C@@H]2O[C@@H](CO)[C@H](O)[C@H]2O)[C@@H](O)[C@H](O)[C@H]1O", "activity change, negative = inhibition": "-1.26%"}, {"smiles": "CCc1cc(CC[C@]2(C3CCCC3)CC(O)=C(Cc3nc4nc(C)cc(C)n4n3)C(=O)O2)cc(CC)n1", "outcome": "inactive [at 50 µM]"}, {"smiles": "C=C1C(O)CC2C(C(=O)O)=COC(OC3OC(CO)C(O)C(O)C3OC(=O)/C=C\\c3ccc(O)cc3)C12", "note": "(centres undefined)", "activity change, negative = inhibition": "0.287%"}, {"smiles": "CC1(C)CC[C@]2(C(=O)O)CC[C@]3(C)C(=CCC4[C@@]5(C)CC[C@H](O)C(C)(C)C5CC[C@]43C)C2C1", "note": "(some centres undefined)", "activity change, negative = inhibition": "-13.4%"}, {"smiles": "CCCCCOC(=O)Nc1nc(=O)n(C2O[C@H](C)[C@@H](O)[C@H]2O)cc1F", "note": "(some centres undefined)", "activity change, negative = inhibition": "-16% [at 50 µM]"}]}, {"molecular_target": "Luciferin 4-monooxygenase (Photinus pyralis) (UniProt P08659)", "assay": "Primary firefly luciferase (FLuc) qHTS assay for identification of artifact compounds. (AID 1845220); note: nearly all actives have a fitted effect of over 60% in size;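 for activity change, negative = inhibition: plate controls were DMSO vehicle for no effect and no enzyme for full effect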", "conditions": "purified firefly luciferase, luminescence, 5 min; series mostly up to 54.1 µM; activity change, negative = inhibition: at the top concentration", "how_it_was_run": "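Compounds sat 15 min at room temperature with 10 uM luciferin and 10 uM ATP (pH 7.6 Tris acetate). Firefly luciferase (10 nM final) was then added, and luminescence was read 5 min later. Data normalized to no-enzyme and DMSO controls were Hill-fitted.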", "values": [{"smiles": "CCOC(=O)C(CCc1ccccc1)NC(C)C(=O)N1Cc2ccccc2CC1C(=O)O", "note": "(centres undefined)", "outcome": "inactive"}, {"smiles": "CC1(C)CC[C@]2(C(=O)O)CC[C@]3(C)C(=CCC4[C@@]5(C)CC[C@H](O[C@H]6O[C@H](C(=O)O)[C@@H](O)[C@H](O[C@@H]7O[C@H](CO)[C@H](O)[C@H](O)[C@H]7O)[C@H]6O)C(C)(C)C5CC[C@]43C)[C@@H]2C1", "note": "(some centres undefined)", "activity change, negative = inhibition": "1.03% [at 11.6 µM]"}, {"smiles": "C=C1CC[C@@H]2C(C)(C)CCC[C@@]2(C)[C@@H]1CC/C(=C/C(=O)OC)COC(C)=O", "activity change, negative = inhibition": "-1.34%"}, {"smiles": "NC1=NC2(c3cc(NC(=O)c4ccc(F)cn4)ccc3F)COCC2CS1", "note": "(centres undefined)", "activity change, negative = inhibition": "-12.5%"}, {"smiles": "C[C@@H]1CC[C@]2(C(=O)O[C@@H]3O[C@H](CO[C@@H]4O[C@H](CO)[C@@H](O[C@@H]5O[C@@H](C)[C@H](O)[C@@H](O)[C@H]5O)[C@H](O)[C@H]4O)[C@@H](O)[C@H](O)[C@H]3O)CC[C@]3(C)C(=CCC4[C@@]5(C)C[C@@H](O)[C@H](O)[C@@](C)(CO)C5CC[C@]43C)C2[C@H]1C", "note": "(some centres undefined)", "activity change, negative = inhibition": "3.24% [at 11.6 µM]"}, {"smiles": "COC(=O)C1C(O)CCC2CN3CCc4c([nH]c5ccccc45)C3CC21", "note": "(centres undefined)", "activity change, negative = inhibition": "3.15%"}, {"smiles": "CC(C)C[C@H](NC(=O)[C@@H]1O[C@H]1C(=O)O)C(=O)NCCCCN=C(N)N", "activity change, negative = inhibition": "-10.9%"}, {"smiles": "CCC(C)/C=C(C)/C=C/C1=CC2=CC(=O)C(C)(O)C(OC(C)=O)C2CO1", "note": "(centres undefined)", "activity change, negative = inhibition": "-21.5%"}, {"smiles": "CC(=O)Nc1cccc2c1c(Sc1ccc(Cl)cc1)c(C)n2CC(=O)O", "activity change, negative = inhibition": "2.43%"}, {"smiles": "COc1cccc(OC)c1-c1ccc(C[C@H](NC(=O)c2c(Cl)cccc2Cl)C(=O)O)cc1", "activity change, negative = inhibition": "4.7%"}, {"smiles": "COc1ccc2[nH]c(S(=O)Cc3ncc(C)c(OC)c3C)nc2c1", "note": "(centres undefined)", "activity change, negative = inhibition": "4.41%"}, {"smiles": "Oc1ccc2c(-c3c(-c4ccccn4)nn4c3CCC4)ccnc2c1", "activity change, negative = inhibition": "-2.3%"}, {"smiles": "Cc1sc(C)c(C(=O)NC2(c3ccc(C(=O)O)cc3)CC2)c1Cc1ccc(C(F)(F)F)cc1", "outcome": "inactive"}, {"smiles": "CC[C@H](NC(=O)c1c(O)c(-c2ccccc2)nc2ccccc12)c1ccccc1", "outcome": "inactive"}, {"smiles": "CC(C)C1CCC(C(=O)N[C@@H](Cc2ccccc2)C(=O)O)CC1", "note": "(some centres undefined)", "activity change, negative = inhibition": "1.08%"}, {"smiles": "COc1cn(-c2ccc(-n3cccn3)cc2F)nc(-c2ccnn2-c2ccccc2)c1=O", "outcome": "inactive"}, {"smiles": "NC[C@@H]1O[C@@H](O[C@@H]2[C@@H](O[C@@H]3O[C@H](CO)[C@@H](O)[C@H]3O)[C@H](O)[C@@H](N)C[C@H]2N)[C@@H](N)[C@H](O)[C@H]1O", "outcome": "inactive [at 11.6 µM]"}, {"smiles": "CC1(C)CC=C(c2cnc3ccccc3c2)c2cc(C(=O)Nc3ccc(C(=O)O)cc3)ccc21", "outcome": "inactive"}, {"smiles": "COc1ccnc2[nH]cc(C(=O)C(=O)N3CCN(C(=O)c4ccccc4)CC3C)c12", "note": "(centres undefined)", "outcome": "inactive"}, {"smiles": "CN(C)CCC[C@]1(c2ccc(F)cc2)OCc2cc(C#N)ccc21", "outcome": "inactive"}, {"smiles": "CCC(C)C1NC(=O)C2C(C)CCN2C(=O)C(CC(O)CO)OC(=O)CCNC(=O)C(C)N(C)C(=O)C(C(C)C)N(C)C1=O", "note": "(centres undefined)", "activity change, negative = inhibition": "-1.51% [at 25.7 µM]"}, {"smiles": "CCCSc1nc(NC2CC2c2ccc(F)c(F)c2)c2nnn(C3CC(OCCO)C(O)C3O)c2n1", "note": "(centres undefined)", "activity change, negative = inhibition": "1.8%"}, {"smiles": "COc1c(O[C@@H]2O[C@H](CO)[C@@H](O)[C@H](O)[C@H]2O)c(CCC(=O)O)cc2ccoc12", "activity change, negative = inhibition": "-1.76%"}, {"smiles": "CC1(C)C2CC[C@]3(C)C(C(=O)C=C4[C@H]5C[C@@](C)(C(=O)O)CC[C@]5(C)CC[C@]43C)[C@@]2(C)CC[C@@H]1O", "note": "(some centres undefined)", "activity change, negative = inhibition": "2.25% [at 25.7 µM]"}, {"smiles": "CCc1nnc(NS(=O)(=O)c2ccc(NC(=S)NC(=O)/C=C/c3ccc(F)cc3)cc2)s1", "outcome": "inactive"}, {"smiles": "C=CC(C)(O)CCC1C(C)(O)CCC2C(C)(C)CCCC21C", "note": "(centres undefined)", "outcome": "inactive"}, {"smiles": "C[C@@H]1O[C@@H](OC2C(O[C@H]3[C@H](O[C@H]4CC[C@@]5(C)C(CC[C@]6(C)C5CC=C5C7CC(C)(C)CC(O)[C@]7(C)CC[C@]56C)C4(C)C)O[C@H](C(=O)O)[C@@H](O)[C@@H]3O)OC(CO)C(O)C2O)[C@H](O)[C@H](O)[C@H]1O", "note": "(some centres undefined)", "activity change, negative = inhibition": "2.46% [at 11.6 µM]"}, {"smiles": "CCc1cccc2c3c([nH]c12)[C@@](CC)(CC(=O)O)OCC3", "outcome": "inactive"}, {"smiles": "CC1(C)[C@@H]2CC=C(CO[C@@H]3O[C@H](CO[C@@H]4OC[C@H](O)[C@H](O)[C@H]4O)[C@@H](O)[C@H](O)[C@H]3O)[C@H]1C2", "activity change, negative = inhibition": "0.803% [at 25.7 µM]"}, {"smiles": "CC[C@H](C)[C@H](NC(=O)[C@H](Cc1ccc(O)cc1)NC(=O)[C@@H](N)C(C)C)C(=O)N[C@@H](Cc1cnc[nH]1)C(=O)N1CCC[C@H]1C(=O)N[C@@H](Cc1ccccc1)C(=O)O", "outcome": "inactive [at 6.45 µM]"}, {"smiles": "C/C=C/C=C/[C@@H]1O[C@](O)([C@H](CC)C(=O)NC/C=C/C=C(\\C)[C@@H](OC)[C@@H](C)[C@@H]2O[C@H](/C=C/C=C/C=C(\\C)C(=O)c3c(O)ccn(C)c3=O)[C@H](O)[C@@H]2O)[C@H](O)[C@H](O)C1(C)C", "outcome": "inactive [at 11.6 µM]"}, {"smiles": "CC(C)=CCC/C(C)=C/CO[C@@H]1O[C@H](CO[C@@H]2O[C@@H](CO)[C@H](O)[C@H]2O)[C@@H](O)[C@H](O)[C@H]1O", "outcome": "inactive [at 25.7 µM]"}, {"smiles": "CCc1cc(CC[C@]2(C3CCCC3)CC(O)=C(Cc3nc4nc(C)cc(C)n4n3)C(=O)O2)cc(CC)n1", "outcome": "inactive"}, {"smiles": "C=C1C(O)CC2C(C(=O)O)=COC(OC3OC(CO)C(O)C(O)C3OC(=O)/C=C\\c3ccc(O)cc3)C12", "note": "(centres undefined)", "activity change, negative = inhibition": "2.88% [at 25.7 µM]"}, {"smiles": "CC1(C)CC[C@]2(C(=O)O)CC[C@]3(C)C(=CCC4[C@@]5(C)CC[C@H](O)C(C)(C)C5CC[C@]43C)C2C1", "note": "(some centres undefined)", "activity change, negative = inhibition": "0.173% [at 25.7 µM]"}, {"smiles": "CCCCCOC(=O)Nc1nc(=O)n(C2O[C@H](C)[C@@H](O)[C@H]2O)cc1F", "note": "(some centres undefined)", "activity change, negative = inhibition": "4.57%"}]}]}
